According to the supplement of paper PMC10127200:
Structures can show the parent of a compound that is named as a salt.

What follows are compounds tested on HEPG2 (assay: Euclidean distance of Cell Painting phenotypic profile (signed KS, 77 features) to DMSO centroid (dimensionless distance); 5 or 10 uM (library dependent); higher = stronger phenotypic change vs DMSO (phenoactivity)). Conditions: 48 h.
Summary of the method: (§1)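 At 10 or 5 uM, as set by the library, and 0.1% DMSO final, compounds were applied for 48 h to five cancer lines and one healthy fibroblast line. Stained cells were imaged confocally at 20X in 9 fields per well, and Harmony extracted 77 features scored as signed Kolmogorov-Smirnov statistics against vehicle wells on the same plate. Profiles underwent plate-position correction, correlation weighting and replicate averaging at the top dose. Phenoactivity is the Euclidean distance from each such profile to the median vehicle profile.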
`O=C(CCCCCN1C(=O)c2cccc3cccc(c23)C1=O)NO` [Scriptaid] gave an Euclidean distance of 2.92.
`CCCNS(=O)(=O)Nc1ncnc(OCCOc2ncc(Br)cn2)c1-c1ccc(Br)cc1` [Macitentan] gave an Euclidean distance of 0.806.
With `CCC1=C[C@@H]2CN(C1)Cc1c([nH]c3ccccc13)[C@@](C(=O)OC)(c1cc3c(cc1OC)N(C)[C@H]1[C@@](O)(C(=O)OC)[C@H](OC(C)=O)[C@]4(CC)C=CCN5CC[C@]31[C@@H]54)C2` [Vinorelbine Tartrate] the Euclidean distance was 2.97.
`O=C(NC1CCOCC1)c1ccc(-c2cc(-c3c[nH]nc3-c3ccccn3)ccn2)cc1` gave an Euclidean distance of 1.01.
Compound `CC(C)c1ccc(NC(=O)Cn2cnc3c2c(=O)n(C)c(=O)n3C)cc1` has an Euclidean distance of 0.953.
In the case of `COc1ccccc1S(=O)(=O)Nc1ccc2c(c1)CN(C)C(=O)N2`, the Euclidean distance was 2.74.
`O=C(O)COCCN1CCN(C(c2ccccc2)c2ccc(Cl)cc2)CC1` (centres undefined) [Cetirizine DiHCl] showed an Euclidean distance of 0.618.
For `Nc1ccc(-c2ccc3ncc4ccc(=O)n(-c5cccc(C(F)(F)F)c5)c4c3c2)cn1` [Torin 2], the Euclidean distance was 1.26.
For `O=C1OC(c2ccc(O)cc2)(c2ccc(O)cc2)c2ccccc21` [Phenolphthalein], the Euclidean distance was 0.6.
For `CS(=O)(=O)Nc1ccc([N+](=O)[O-])cc1Oc1ccccc1` [Nimesulide], the Euclidean distance was 1.82.
For `CC1=CC[C@@](O)(C(C)C)CC1` [Terpinen-4-ol], the Euclidean distance was 0.873.
In the case of `CC(C)c1ccc2oc3nc(N)c(C(=O)O)cc3c(=O)c2c1` [Amlexanox], the Euclidean distance was 0.909.
`CCCCC(C)(O)C/C=C/[C@H]1[C@H](O)CC(=O)[C@@H]1CCCCCCC(=O)OC` (mixture of isomers) [Misoprostol] gave an Euclidean distance of 0.553.
In the case of `CS(=O)(=O)c1ccc([C@@H](O)[C@@H](CO)NC(=O)C(Cl)Cl)cc1` [Thiamphenicol], the Euclidean distance was 0.983.

What follows are compounds tested on OVCAR4 in the same assay as above. Conditions: 48 h.
Summary of the method: as §1
Work on `O=C(O)c1cc(/N=N/c2ccc(S(=O)(=O)Nc3ccccn3)cc2)ccc1O` [Sulfasalazine] yielded an Euclidean distance of 0.897.
`CO[C@H]1C[C@H](O[C@@H]2/C(C)=C/C[C@@H]3C[C@@H](C[C@]4(CC[C@H](C)[C@@H](C5CCCCC5)O4)O3)OC(=O)[C@@H]3C=C(C)/C(=N/O)[C@H]4OC/C(=C\C=C\[C@@H]2C)[C@]43O)O[C@@H](C)[C@@H]1O` [Selamectin] was tested, and the Euclidean distance was 1.04.
Work on `Cc1cc(C(C)Nc2ccccc2)c2nc(N3CCOCC3)cc(=O)n2c1` (centres undefined) yielded an Euclidean distance of 2.37.
Work on `CC(C)N1CCN(Cc2cnc(-c3cc(-c4cccc5[nH]ccc45)cc4[nH]ncc34)o2)CC1` yielded an Euclidean distance of 3.89.
In the case of `COc1ccc(C2=N[C@@H](c3ccc(Cl)cc3)[C@@H](c3ccc(Cl)cc3)N2C(=O)N2CCNC(=O)C2)c(OC(C)C)c1` [Nutlin-3], the Euclidean distance was 1.17.
`CN(C)c1ccc(O)c2c1C[C@H]1C[C@H]3[C@H](N(C)C)C(O)=C(C(N)=O)C(=O)[C@@]3(O)C(O)=C1C2=O` [Minocycline HCl] gave an Euclidean distance of 1.14.
Compound `Oc1cccc(O)c1` [Resorcinol] has an Euclidean distance of 1.05.
For `CCOC(=O)[C@H](CCc1ccccc1)N[C@@H](C)C(=O)N1[C@H](C(=O)O)C[C@H]2CCCC[C@@H]21` [Trandolapril], the Euclidean distance was 0.99.
For `C=CC(=O)Nc1cc(Nc2nccc(-c3cn(C)c4ccccc34)n2)c(OC)cc1N(C)CCN(C)C` [Osimertinib (AZD9291)], the Euclidean distance was 4.21.
In the case of `Cc1ccc(CNc2ncnc3ccc(-c4ccc(CO)o4)cc23)o1`, the Euclidean distance was 1.67.
With `O=C(O)CC[C@H]1CC[C@@](c2cc(F)ccc2F)(S(=O)(=O)c2ccc(Cl)cc2)CC1` the Euclidean distance was 1.58.
`O=c1[nH]cc(F)c(=O)[nH]1` [Fluorouracil (5-Fluoracil. 5-FU)] gave an Euclidean distance of 2.12.
Work on `C[N+]1(C)[C@@H]2C[C@@H](OC(=O)C(O)(c3cccs3)c3cccs3)C[C@H]1[C@@H]1O[C@@H]12` [Tiotropium Bromide hydrate] yielded an Euclidean distance of 0.837.
Work on `Cc1onc(-c2c(F)cccc2Cl)c1C(=O)N[C@@H]1C(=O)N2[C@@H]1SC(C)(C)[C@@H]2C(=O)O` [Flucloxacillin sodium] yielded an Euclidean distance of 1.72.
`Cc1csc(-c2nnc(Nc3ccc(Oc4ncccc4-c4ccnc(N)n4)cc3)c3ccccc23)c1` gave an Euclidean distance of 3.01.
Work on `COc1cc2c(cc1OC)[C@H]1C[C@@H](OC(=O)[C@@H](N)C(C)C)[C@H](CC(C)C)CN1CC2` [Valbenazine tosylate] yielded an Euclidean distance of 1.05.
For `FC(F)c1nc2ccccc2n1-c1nc(N2CCOCC2)nc(N2CCOCC2)n1`, the Euclidean distance was 3.13.
Work on `COc1ccc(-c2ccc3cc(C(=O)O)ccc3c2)cc1C12CC3CC(CC(C3)C1)C2` [Adapalene] yielded an Euclidean distance of 2.03.
Compound `COc1cc2ncnc(Nc3cccc(Cl)c3F)c2cc1OC(=O)N1CCN(C)C[C@H]1C` has an Euclidean distance of 1.33.
Work on `Nc1ccc(S(=O)(=O)Nc2ncccn2)cc1` [Sodium sulfadiazine] yielded an Euclidean distance of 1.12.
`CC(C)COCC(CN(Cc1ccccc1)c1ccccc1)N1CCCC1` (centres undefined) [Bepridil hydrochloride] showed an Euclidean distance of 1.73.
Compound `Oc1nc(-c2ccc(C(F)(F)F)cc2)nc2c1CSCC2` has an Euclidean distance of 1.15.
In the case of `CCn1cc(C(=O)O)c(=O)c2cc(F)c(N3CCN(C)CC3)cc21` [Pefloxacin Mesylate], the Euclidean distance was 1.3.
`COc1ccc2[nH]cc(CCNC(C)=O)c2c1` [Melatonin] showed an Euclidean distance of 0.982.
For `Cc1ccc(C(=O)Nc2ccc(CN3CCN(C)CC3)c(C(F)(F)F)c2)cc1C#Cc1cnc2cccnn12`, the Euclidean distance was 4.29.
Compound `CNC(=O)c1cc(Oc2ccc(NC(=O)Nc3ccc(Cl)c(C(F)(F)F)c3)cc2)ccn1` [Sorafenib] has an Euclidean distance of 2.28.
With `O=C(CCCCCN1C(=O)c2cccc3cccc(c23)C1=O)NO` [Scriptaid] the Euclidean distance was 3.33.
`CCCNS(=O)(=O)Nc1ncnc(OCCOc2ncc(Br)cn2)c1-c1ccc(Br)cc1` [Macitentan] showed an Euclidean distance of 0.809.
`CCC1=C[C@@H]2CN(C1)Cc1c([nH]c3ccccc13)[C@@](C(=O)OC)(c1cc3c(cc1OC)N(C)[C@H]1[C@@](O)(C(=O)OC)[C@H](OC(C)=O)[C@]4(CC)C=CCN5CC[C@]31[C@@H]54)C2` [Vinorelbine Tartrate] showed an Euclidean distance of 3.03.
With `O=C(NC1CCOCC1)c1ccc(-c2cc(-c3c[nH]nc3-c3ccccn3)ccn2)cc1` the Euclidean distance was 0.73.
In the case of `CC(C)c1ccc(NC(=O)Cn2cnc3c2c(=O)n(C)c(=O)n3C)cc1`, the Euclidean distance was 1.16.
`COc1ccccc1S(=O)(=O)Nc1ccc2c(c1)CN(C)C(=O)N2` gave an Euclidean distance of 1.87.
Compound `O=C(O)COCCN1CCN(C(c2ccccc2)c2ccc(Cl)cc2)CC1` (centres undefined) [Cetirizine DiHCl] has an Euclidean distance of 1.47.
Compound `Nc1ccc(-c2ccc3ncc4ccc(=O)n(-c5cccc(C(F)(F)F)c5)c4c3c2)cn1` [Torin 2] has an Euclidean distance of 2.88.
In the case of `O=C1OC(c2ccc(O)cc2)(c2ccc(O)cc2)c2ccccc21` [Phenolphthalein], the Euclidean distance was 1.49.
In the case of `CS(=O)(=O)Nc1ccc([N+](=O)[O-])cc1Oc1ccccc1` [Nimesulide], the Euclidean distance was 1.8.
For `CC1=CC[C@@](O)(C(C)C)CC1` [Terpinen-4-ol], the Euclidean distance was 0.882.
With `CC(C)c1ccc2oc3nc(N)c(C(=O)O)cc3c(=O)c2c1` [Amlexanox] the Euclidean distance was 0.738.
Compound `CCCCC(C)(O)C/C=C/[C@H]1[C@H](O)CC(=O)[C@@H]1CCCCCCC(=O)OC` (mixture of isomers) [Misoprostol] has an Euclidean distance of 1.08.
For `CS(=O)(=O)c1ccc([C@@H](O)[C@@H](CO)NC(=O)C(Cl)Cl)cc1` [Thiamphenicol], the Euclidean distance was 1.15.
